Most compounds without a hit are left out; they make up all but 3% or so of the library.
Tau fibril ThT – qHTS for Inhibitors of Tau Fibril Formation, Thioflavin T Binding; Microtubule-associated protein tau (Homo sapiens), P10636; recombinant tau K18 P301L, heparin-induced fibrillization, ThT fluorescence; Potency, µM (top dose mostly 57.4 µM), usual class: inhibitors; actives 2.1% (n = 270,000); AID 1460, 2008; also: nearly all actives have a fitted effect of over 55% in size
Target sequence (P10636 561-689 P618L limits assumed): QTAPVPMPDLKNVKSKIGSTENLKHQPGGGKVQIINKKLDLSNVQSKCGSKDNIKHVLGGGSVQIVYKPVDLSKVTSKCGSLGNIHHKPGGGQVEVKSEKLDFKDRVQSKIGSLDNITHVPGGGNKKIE
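K18 P301L tau (15 uM + 0.24 uM Alexa 594-tagged), heparin 20 uM, NaOAc pH 7, 6 h 37 C; ThT 30 uM, 1 h RT, ex 450/em 510 nm.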
Coupling enz – qHTS Assay for Inhibitors of Fructose-1,6-bisphosphate Aldolase from Giardia Lamblia: Coupling assay counterscreen; actives 0.67% (n = 290,000); activity change, negative = inhibition, % at 58.2 µM, hits read low; coupling enzyme system counterscreen, AmpLite Red fluorescence; AID 2472, 2010; in the data active = activity change below about -30%
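Final compound at 57.5 uM, incubated 10 min at RT with coupling enzyme reagent (glyceraldehyde-3-phosphate), then 20 min with substrate and AmpLite Red detection. Fluorescence read at 525/598 nm; tests interference with the coupling assay, not aldolase inhibition.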
KDM4E inh – qHTS Assay for Inhibitors of Human Jumonji Domain Containing 2E (JMJD2E); Potency, µM (doses to about 57.1 µM), hits mostly inhibitors; JMJD2E catalytic domain, FDH-coupled NADH fluorescence (FDH is formaldehyde dehydrogenase); Lysine-specific demethylase 4E (Homo sapiens), B2RXH2; actives 1.6% (n = 230,000); active = well fitted inhibition curve with a large enough effect, not every such curve was filed as active; inconclusive = small, poorly fitted or top-dose-only effect, or another doubt; inactive = no such curve, though single readings can be large or run the other way; also: nearly all actives have a fitted effect of over 50% in size
Target sequence (B2RXH2 1-337 limits assumed): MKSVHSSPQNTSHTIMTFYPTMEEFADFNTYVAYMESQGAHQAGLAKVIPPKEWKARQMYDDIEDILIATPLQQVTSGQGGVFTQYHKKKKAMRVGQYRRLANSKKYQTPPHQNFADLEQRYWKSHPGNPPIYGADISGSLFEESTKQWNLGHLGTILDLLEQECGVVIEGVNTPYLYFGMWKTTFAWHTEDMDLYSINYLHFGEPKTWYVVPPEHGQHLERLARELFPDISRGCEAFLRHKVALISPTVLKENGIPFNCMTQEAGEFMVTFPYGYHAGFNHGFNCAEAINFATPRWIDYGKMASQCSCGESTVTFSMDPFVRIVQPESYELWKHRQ
Tau FP inhib – qHTS for Inhibitors of Tau Fibril Formation, Fluorescence Polarization; Microtubule-associated protein tau (Homo sapiens), P10636; K18 P301L tau heparin fibrillization, Alexa594 FP, 6 h; Potency, µM (top dose mostly 57.7 µM), most hits filed as inhibitors; actives 0.39% (n = 280,000); AID 1468, 2008; also: nearly all actives have a fitted effect of over 55% in size
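FP of Alexa 594-tau after heparin (20 uM) induction. Substrate: human K18 P301L, 15 uM unlabeled, 0.24 uM labeled. Buffer 100 mM sodium acetate pH 7. 6 hr, 37 C.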
Tau fluor cs – Counterscreen qHTS for Inhibitors of Tau Fibril Formation, Fluorescence Polarization | tau K18 P301L Alexa594 fluorescence, heparin fibrillization | Potency, µM (highest dose often 57.7 µM) | actives 0.93% (n = 280,000) | AID 1463, 2008; also: nearly all actives have a fitted effect of over 55% in size
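Human tau K18 P301L (15 uM unlabeled, 0.24 uM Alexa 594-labeled) in 100 mM sodium acetate pH 7 with 20 uM heparin, 6 hr at 37 C. ThT 30 uM added, 1 hr ambient; Alexa 594 FP and total fluorescence read at 555/632 nm.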
Of the large screens only hits and unclear results are named; the others gave an inactive call; [ ] = remark or other dose. Unless noted, calls follow the shape of the dose curve; as a rule, active = well fitted curve in the direction sought with a large enough effect; inconclusive = small, poorly fitted or top-dose-only effect, or another doubt; inactive = no such curve, though single readings can be large; an effect the other way counts as inactive or inconclusive.

O=C1C2=C(NC(=S)NC2c2ccc(Cl)cc2)NC(c2ccc(Cl)cc2)N1c1ccc(Cl)cc1 (stereo unspecified)	Tau fibril ThT 32µM, Tau FP inhib inconclusive, Tau fluor cs inconclusive (no result: Coupling enz)
O=c1cc(-c2ccccc2)oc2cc(O)cc(O)c12	Tau fibril ThT inconclusive, KDM4E inh inconclusive, Tau FP inhib inconclusive
Cc1ccnc(NC(c2cc(C)ccc2O)c2ccc3cccnc3c2O)c1 (stereo unspecified)	Tau fibril ThT 16µM, Tau fluor cs inconclusive (no result: Coupling enz, KDM4E inh)
O=C(CN1C(=O)c2ccccc2C1=O)c1ccccc1	none
O=C(COc1ccc(F)cc1)Nc1nnc(S(=O)(=O)N2CCc3ccccc32)s1	Tau fibril ThT 2.8µM (no result: Coupling enz, KDM4E inh)
CCn1cc2nc(SCc3cccc(C(F)(F)F)c3)n(Cc3ccc(C)cc3)c(=O)c2n1	none (no result: Coupling enz, KDM4E inh)
CCOC(=O)C1=C(C)N=C2c3ccccc3C(=O)C2C1c1ccccc1 (stereo unspecified)	Tau fibril ThT inconclusive, Tau fluor cs inconclusive
CCN(CC)S(=O)(=O)c1ccc(N/N=C(\C)c2ccc(OC)cc2O)nc1	Tau fibril ThT inconclusive, KDM4E inh 31.6µM, Tau FP inhib inconclusive, Tau fluor cs inconclusive
CCc1ccc(C(=O)/C=C/c2ccc([N+](=O)[O-])o2)cc1	Tau fibril ThT 8.9µM, Tau FP inhib inconclusive, Tau fluor cs inconclusive
CCOC(=O)c1ccc(CN(Cc2ccc(F)cc2)S(=O)(=O)c2cc(C(=O)Nc3ccccc3CC)ccc2F)cc1	none (no result: Coupling enz, KDM4E inh)
Cc1ccnc(NC(c2cccnc2)c2ccc3cccnc3c2O)c1 (stereo unspecified)	Tau fibril ThT inconclusive, KDM4E inh 5.6µM
Cc1cc(C)c(S(=O)(=O)NCCc2sc(-c3cccnc3)nc2C)c(C)c1	Tau FP inhib inconclusive (no result: Coupling enz, KDM4E inh)
Cc1ccc(Nc2cc(C)nc(NCc3ccccc3)n2)cc1	Tau fibril ThT inconclusive, KDM4E inh inconclusive, Tau fluor cs inconclusive
CCn1cc(/C=C/C(=O)Nc2ccc(C)cc2Br)cn1	none
CN(C)S(=O)(=O)c1cccc(NC(=S)N/N=C/c2cc(Br)ccc2O)c1	Tau fibril ThT inconclusive, KDM4E inh 10µM, Tau FP inhib inconclusive, Tau fluor cs 7.9µM[quencher]
Nc1nc(Nc2cccc(Cl)c2)nc(NCc2ccco2)c1[N+](=O)[O-]	Tau fibril ThT inconclusive, Tau FP inhib 28µM, Tau fluor cs inconclusive
COC(=O)c1cc(NC(=O)c2cc(-c3ccc(OC)cc3)oc2C(F)(F)F)ccc1N1CCOCC1	KDM4E inh inconclusive, Tau FP inhib inconclusive, Tau fluor cs 8.9µM[quencher] (no result: Tau fibril ThT)
CCC(=Nc1ccccc1O)C1=C(O)CC(c2ccccc2)CC1=O (stereo unspecified)	Tau fibril ThT inconclusive, KDM4E inh 25µM, Tau fluor cs inconclusive
O=C1C=CC2=C3c4cc(O)c(O)cc4C[C@]3(O)COC2=C1	Tau fibril ThT 16µM, KDM4E inh 13µM, Tau FP inhib inconclusive, Tau fluor cs inconclusive
COc1ccc2c(c1)cc(CNc1ccc(OC)c(OC)c1)c(=O)n2CC(=O)Nc1ccc(F)cc1	Tau fibril ThT inconclusive, Tau fluor cs 16µM[quencher] (no result: Coupling enz, KDM4E inh)
O=C(Oc1c(CN2CCOCC2)cc(Cl)c2cccnc12)c1ccccc1	Tau fibril ThT inconclusive, Tau FP inhib inconclusive
CCOc1ccc(N2CC(NC(=O)c3ccco3)CC2=O)cc1 (stereo unspecified)	none (no result: Coupling enz, KDM4E inh)
CN1C(=O)/C(=C2\SC(N3CCCCCC3)=NC2=O)c2ccccc21	Tau fibril ThT 12.6µM, Tau fluor cs inconclusive
ClC(Cl)(c1nnnn1-c1ccccc1)c1nnnn1-c1ccccc1	Tau fibril ThT 11.2µM, Tau FP inhib 31.6µM
CCOC(=O)c1cc(-c2ccccc2)n(-c2cccc(C(=O)Nc3ccc(OC)cc3)c2)c1C	none (no result: Coupling enz, KDM4E inh)
O=C(Nc1ccc(Br)c2ccccc12)c1ccc2ccccc2c1O	Tau fibril ThT 18µM, KDM4E inh inconclusive, Tau FP inhib inconclusive, Tau fluor cs 18µM[quencher]
CN(C)c1ncnc2c1NC1=C(S2)C(=NCCCC(=O)O)CC(C)(C)C1	Tau fibril ThT 10µM, KDM4E inh inconclusive, Tau FP inhib inconclusive
COc1cccc(OC)c1C1=Nn2c(nnc2-c2ccccc2O)SC1	none (no result: Tau fibril ThT, KDM4E inh, Tau FP inhib, Tau fluor cs)
O=C(O)C(Cc1ccc2c(c1)oc1ccccc12)NCP(=O)(O)O (stereo unspecified)	none (no result: Tau fibril ThT, KDM4E inh, Tau FP inhib, Tau fluor cs)
Oc1c(CN2CCCCC2)cc(Br)c2cccnc12	KDM4E inh inconclusive
Cc1ccccc1N=Nc1c(C)[nH]n(C(N)=S)c1=O	Tau fibril ThT 14µM
COc1ccc(C(=O)/C=C/c2ccc(F)cc2)c(OC(=O)c2ccc([N+](=O)[O-])cc2)c1	Tau fibril ThT 10µM, Tau fluor cs 13µM[quencher]
COc1ccc(CNc2nc(SCc3ccccc3Cl)nc3ccccc23)cc1	none (no result: Coupling enz, KDM4E inh)
Cc1nc(-c2coc3c(CN(C)C)c(O)ccc3c2=O)cs1	KDM4E inh 28µM
COc1cc(-c2oc3ccc(C)cc3c(=O)c2O)cc(OC)c1OC	Tau fibril ThT inconclusive (no result: Coupling enz, KDM4E inh)
O=c1oc2cc(O)ccc2cc1-c1ccc2c(c1)OCCO2	Tau fibril ThT inconclusive, KDM4E inh inconclusive, Tau fluor cs inconclusive
Cc1ccc(-c2nnc(Nc3cccc(O)c3)c3ccccc23)cc1S(=O)(=O)N1CCCCC1	Tau FP inhib inconclusive, Tau fluor cs 8.9µM[quencher] (no result: Coupling enz, KDM4E inh)
Cc1ccc(N(CC(=O)N2CCN(c3cc(C)ccc3C)CC2)S(=O)(=O)c2c(C)nn(C)c2C)cc1	Tau fibril ThT inconclusive (no result: Coupling enz, KDM4E inh)
O=C(CNC(=O)c1ccc2c(c1)OCCO2)N/N=C/c1ccc(O)cc1O	KDM4E inh 13µM
Cc1cc(N/N=C/c2c[nH]c3ccccc23)c2ccccc2n1	KDM4E inh inconclusive
O=C1c2ccccc2C(=O)N1CCSc1n[nH]c(=S)s1	KDM4E inh inconclusive

Source: PubChem (National Center for Advancing Translational Sciences (NCATS))
